The source of these data is ChEMBL document CHEMBL3988442, “University of Dundee, Small-Polar-MMV Screening Library” (2021).

SMILES strings stand for the structures. For some of these results: Entries with a potency or affinity are not part of this list.

Common to all, as to set-up: scale not given: direction of the effect not stated beside the values
Test [1] addresses Protein translocase subunit SecA (Escherichia coli (strain K12)) (UniProt P10408). As to the kind of experiment: Assay to Identify E. coli SecA ATPase Inhibitors. To be noted: 30 µM. In kind it is functional.
Test [2] addresses T1, Ubiquitin-activating enzyme e1, putative (Leishmania donovani (strain BPK282A1)) (UniProt E9BSI1).
T1 sequence (whole entry): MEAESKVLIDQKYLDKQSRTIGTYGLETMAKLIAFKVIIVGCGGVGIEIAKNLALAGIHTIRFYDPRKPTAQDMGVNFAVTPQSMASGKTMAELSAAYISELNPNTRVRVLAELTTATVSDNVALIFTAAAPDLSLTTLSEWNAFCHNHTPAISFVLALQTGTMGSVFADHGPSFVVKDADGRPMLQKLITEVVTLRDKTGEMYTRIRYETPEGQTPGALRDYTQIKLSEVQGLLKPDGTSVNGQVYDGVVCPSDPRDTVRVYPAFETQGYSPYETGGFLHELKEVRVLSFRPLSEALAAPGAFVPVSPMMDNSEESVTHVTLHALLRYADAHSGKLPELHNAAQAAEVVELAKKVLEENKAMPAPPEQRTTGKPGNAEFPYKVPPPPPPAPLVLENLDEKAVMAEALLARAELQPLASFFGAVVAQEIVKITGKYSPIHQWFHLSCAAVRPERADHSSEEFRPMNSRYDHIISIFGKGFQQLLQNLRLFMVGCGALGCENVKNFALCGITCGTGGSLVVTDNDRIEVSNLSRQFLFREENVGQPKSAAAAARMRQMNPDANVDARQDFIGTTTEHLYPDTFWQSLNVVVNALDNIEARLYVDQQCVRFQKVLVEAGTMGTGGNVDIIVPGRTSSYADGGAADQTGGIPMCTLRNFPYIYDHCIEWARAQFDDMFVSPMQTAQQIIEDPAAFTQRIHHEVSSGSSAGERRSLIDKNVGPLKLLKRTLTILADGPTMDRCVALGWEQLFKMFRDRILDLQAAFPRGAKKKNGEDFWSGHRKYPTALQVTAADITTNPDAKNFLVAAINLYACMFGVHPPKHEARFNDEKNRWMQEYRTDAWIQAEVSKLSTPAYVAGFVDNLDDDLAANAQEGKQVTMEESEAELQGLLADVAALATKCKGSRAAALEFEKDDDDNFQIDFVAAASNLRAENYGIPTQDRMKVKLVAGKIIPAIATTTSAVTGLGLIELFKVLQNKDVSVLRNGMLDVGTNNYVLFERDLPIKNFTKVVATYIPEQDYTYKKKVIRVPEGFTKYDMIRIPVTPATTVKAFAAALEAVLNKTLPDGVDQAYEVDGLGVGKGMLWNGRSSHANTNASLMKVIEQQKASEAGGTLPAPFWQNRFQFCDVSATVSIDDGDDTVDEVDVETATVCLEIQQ
Briefly: Leishmania donovani Ubiquitin Activating Enzyme (LdE1). The test is classed as functional. To be noted: 30 µM.

Test [3] concerns the target AMP-activated protein kinase, AMPK (Homo sapiens) (UniProt P54646+O43741+P54619+Q9UGJ0+Q9Y478+Q13131+Q9UGI9). Briefly: AMP-dependent Kinase enzyme assay. An in vitro enzyme assay that detects ADP turnover that is directly proportional to AMPK activity. This uses naive AMPK that is activated during the assay with MK-8722. In kind it is functional. To be noted: 30 µM.
The target of test [4] is Sialic acid-binding Ig-like lectin 9 (Homo sapiens) (UniProt Q9Y336). As to the kind of experiment: Hs-Siglec9 ALPHAscreen SOP 20170721. Conditions: 10 µM. In general terms: Alpha assays give light when donor and acceptor beads are brought close together.
For another test, the system named is Trypanosoma cruzi. As to the kind of experiment: Trypanosoma cruzi phosphomannomutase and mannose-1-phosphate guanylyltransferase assay. The test is classed as functional. Conditions: 10 µM.
Test [5] deals with T2, Arginase-2, mitochondrial (Homo sapiens) (UniProt P78540).
T2 sequence (whole entry): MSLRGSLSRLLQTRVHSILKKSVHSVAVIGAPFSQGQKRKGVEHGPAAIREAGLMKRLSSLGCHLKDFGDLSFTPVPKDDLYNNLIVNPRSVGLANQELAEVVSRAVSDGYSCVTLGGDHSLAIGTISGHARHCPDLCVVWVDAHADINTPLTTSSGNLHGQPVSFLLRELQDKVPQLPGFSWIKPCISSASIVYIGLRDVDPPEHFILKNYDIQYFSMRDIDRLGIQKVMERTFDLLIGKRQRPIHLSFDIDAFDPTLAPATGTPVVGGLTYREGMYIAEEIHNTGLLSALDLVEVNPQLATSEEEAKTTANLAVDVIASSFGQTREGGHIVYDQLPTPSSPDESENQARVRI
Briefly: in vitro enzyme assay to detect the production of urea directly proportional to the activity of Arginase II. Also: in the data most compounds retested in dose-response had high values. In kind it is functional. Conditions: 33.3 µM.

The target of test [6] is T3, Proteasome subunit beta (Trypanosoma cruzi) (UniProt O96673).
T3 sequence (whole entry): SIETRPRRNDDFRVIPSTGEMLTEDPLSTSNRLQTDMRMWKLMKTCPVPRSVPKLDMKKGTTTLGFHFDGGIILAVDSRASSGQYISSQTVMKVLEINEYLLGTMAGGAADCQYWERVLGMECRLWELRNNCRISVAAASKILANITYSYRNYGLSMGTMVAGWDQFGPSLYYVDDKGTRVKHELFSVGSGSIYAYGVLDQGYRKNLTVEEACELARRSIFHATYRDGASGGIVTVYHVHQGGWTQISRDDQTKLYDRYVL
Briefly: Trypanosoma cruzi proteasome chymotrypsin-like activity (TcProtChymo) assay. Also: in the data most compounds retested in dose-response had high values. To be noted: 9.37 µM. In kind it is functional.

The species named for another test is Homo sapiens. Briefly: To identify inhibition of the IFN signalling (Jak-Stat) pathway via expression of an eGFP reporter gene under the control of an IFN-stimulated response element (ISRE) containing MxA promoter. The test is classed as functional. To be noted: 30 µM.
The target of test [7] is T4, Tyrosyl-tRNA synthetase, putative (Trypanosoma cruzi (strain CL Brener)) (UniProt Q4DSP6).
T4 sequence (whole entry): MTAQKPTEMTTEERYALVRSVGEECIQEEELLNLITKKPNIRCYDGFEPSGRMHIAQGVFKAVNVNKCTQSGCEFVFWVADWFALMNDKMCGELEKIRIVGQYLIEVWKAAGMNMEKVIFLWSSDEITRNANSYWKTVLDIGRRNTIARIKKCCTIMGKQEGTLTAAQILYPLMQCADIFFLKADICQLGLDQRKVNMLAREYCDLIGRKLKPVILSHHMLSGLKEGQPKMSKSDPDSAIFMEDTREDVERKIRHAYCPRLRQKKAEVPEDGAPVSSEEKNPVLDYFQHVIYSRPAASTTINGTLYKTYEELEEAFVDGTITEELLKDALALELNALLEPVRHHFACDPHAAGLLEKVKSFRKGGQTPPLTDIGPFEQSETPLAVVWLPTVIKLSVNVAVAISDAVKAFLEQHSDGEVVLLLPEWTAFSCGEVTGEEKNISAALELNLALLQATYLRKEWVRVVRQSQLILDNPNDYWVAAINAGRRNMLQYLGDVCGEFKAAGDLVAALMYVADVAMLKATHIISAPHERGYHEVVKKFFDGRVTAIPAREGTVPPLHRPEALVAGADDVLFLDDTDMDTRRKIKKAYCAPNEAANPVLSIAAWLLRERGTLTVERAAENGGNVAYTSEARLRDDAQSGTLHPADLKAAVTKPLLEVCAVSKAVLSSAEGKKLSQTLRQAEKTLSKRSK
As to the kind of experiment: Trypanosoma cruzi tyrosyl tRNA synthetase (TcYRS) _High Tyrosine SOP. Also: in the data most compounds retested in dose-response had high values. In kind it is functional. To be noted: 30 µM.

Test [8] addresses T4, Tyrosyl-tRNA synthetase, putative (Trypanosoma cruzi (strain CL Brener)). Briefly: Trypanosoma cruzi tyrosyl tRNA synthetase (TcYRS) SOP. In kind it is functional. To be noted: 30 µM.
For test [9], the target named is Chromo domain-containing protein 1 (Saccharomyces cerevisiae (strain ATCC 204508 / S288c) (Baker's yeast)) (UniProt P32657). As to the kind of experiment: ScCHD-1 Enzyme Inhibition Assay. Also: in the data most compounds retested in dose-response had high values. The test is classed as functional. Conditions: 30 µM.
Sequence of Chromo domain-containing protein 1 (Saccharomyces cerevisiae (strain ATCC 204508 / S288c) (Baker's yeast)) (P32657 whole entry, the tested form may be a part): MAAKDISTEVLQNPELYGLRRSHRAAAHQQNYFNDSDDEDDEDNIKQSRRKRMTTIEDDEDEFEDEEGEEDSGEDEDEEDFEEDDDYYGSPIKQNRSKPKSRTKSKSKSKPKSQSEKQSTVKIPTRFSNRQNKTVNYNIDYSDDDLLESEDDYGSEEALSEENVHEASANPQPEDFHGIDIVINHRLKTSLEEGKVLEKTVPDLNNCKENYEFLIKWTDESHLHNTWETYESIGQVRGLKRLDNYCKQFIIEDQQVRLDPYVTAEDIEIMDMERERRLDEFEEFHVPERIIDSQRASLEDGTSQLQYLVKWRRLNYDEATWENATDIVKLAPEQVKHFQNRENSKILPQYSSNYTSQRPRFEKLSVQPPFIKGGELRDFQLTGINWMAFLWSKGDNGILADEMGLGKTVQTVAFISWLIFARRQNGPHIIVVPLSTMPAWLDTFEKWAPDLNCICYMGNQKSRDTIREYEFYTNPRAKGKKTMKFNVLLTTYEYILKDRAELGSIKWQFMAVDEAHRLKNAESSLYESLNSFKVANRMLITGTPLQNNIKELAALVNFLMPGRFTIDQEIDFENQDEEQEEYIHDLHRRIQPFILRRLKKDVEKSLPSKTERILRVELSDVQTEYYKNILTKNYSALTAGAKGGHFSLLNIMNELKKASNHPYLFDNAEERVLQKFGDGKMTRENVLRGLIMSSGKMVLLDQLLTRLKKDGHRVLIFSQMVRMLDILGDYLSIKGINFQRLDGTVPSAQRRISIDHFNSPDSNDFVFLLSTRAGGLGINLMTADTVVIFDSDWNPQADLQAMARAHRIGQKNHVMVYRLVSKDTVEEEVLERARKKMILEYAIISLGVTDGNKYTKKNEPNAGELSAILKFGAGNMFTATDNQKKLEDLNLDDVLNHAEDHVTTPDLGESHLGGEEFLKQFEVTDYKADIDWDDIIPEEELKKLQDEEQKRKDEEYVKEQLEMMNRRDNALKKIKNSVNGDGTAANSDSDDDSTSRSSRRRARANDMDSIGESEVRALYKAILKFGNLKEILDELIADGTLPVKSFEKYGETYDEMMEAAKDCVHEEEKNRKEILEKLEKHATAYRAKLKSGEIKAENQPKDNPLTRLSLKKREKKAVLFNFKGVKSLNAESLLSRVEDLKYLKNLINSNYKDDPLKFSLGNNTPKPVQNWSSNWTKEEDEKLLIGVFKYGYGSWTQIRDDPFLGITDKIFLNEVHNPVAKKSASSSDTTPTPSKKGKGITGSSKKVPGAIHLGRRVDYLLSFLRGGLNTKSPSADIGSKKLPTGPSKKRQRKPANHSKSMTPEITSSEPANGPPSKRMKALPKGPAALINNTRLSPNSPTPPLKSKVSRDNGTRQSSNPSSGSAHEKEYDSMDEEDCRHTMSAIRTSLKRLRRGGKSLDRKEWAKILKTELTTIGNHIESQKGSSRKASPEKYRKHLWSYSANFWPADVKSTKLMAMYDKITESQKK

Sequence of Sialic acid-binding Ig-like lectin 9 (Homo sapiens) (Q9Y336 whole entry): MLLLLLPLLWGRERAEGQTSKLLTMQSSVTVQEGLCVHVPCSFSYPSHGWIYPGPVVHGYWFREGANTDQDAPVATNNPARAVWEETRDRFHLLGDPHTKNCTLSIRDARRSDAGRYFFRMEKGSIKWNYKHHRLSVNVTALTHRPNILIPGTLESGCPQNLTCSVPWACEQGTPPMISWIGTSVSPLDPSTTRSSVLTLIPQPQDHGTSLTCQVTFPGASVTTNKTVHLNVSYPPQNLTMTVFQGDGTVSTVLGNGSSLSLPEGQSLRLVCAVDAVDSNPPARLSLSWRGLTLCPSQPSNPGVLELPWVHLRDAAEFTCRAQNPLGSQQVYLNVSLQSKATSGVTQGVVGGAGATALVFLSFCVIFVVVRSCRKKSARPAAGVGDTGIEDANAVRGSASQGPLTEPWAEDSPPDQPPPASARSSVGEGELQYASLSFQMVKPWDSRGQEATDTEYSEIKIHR
Sequence of Protein translocase subunit SecA (Escherichia coli (strain K12)) (P10408 whole entry): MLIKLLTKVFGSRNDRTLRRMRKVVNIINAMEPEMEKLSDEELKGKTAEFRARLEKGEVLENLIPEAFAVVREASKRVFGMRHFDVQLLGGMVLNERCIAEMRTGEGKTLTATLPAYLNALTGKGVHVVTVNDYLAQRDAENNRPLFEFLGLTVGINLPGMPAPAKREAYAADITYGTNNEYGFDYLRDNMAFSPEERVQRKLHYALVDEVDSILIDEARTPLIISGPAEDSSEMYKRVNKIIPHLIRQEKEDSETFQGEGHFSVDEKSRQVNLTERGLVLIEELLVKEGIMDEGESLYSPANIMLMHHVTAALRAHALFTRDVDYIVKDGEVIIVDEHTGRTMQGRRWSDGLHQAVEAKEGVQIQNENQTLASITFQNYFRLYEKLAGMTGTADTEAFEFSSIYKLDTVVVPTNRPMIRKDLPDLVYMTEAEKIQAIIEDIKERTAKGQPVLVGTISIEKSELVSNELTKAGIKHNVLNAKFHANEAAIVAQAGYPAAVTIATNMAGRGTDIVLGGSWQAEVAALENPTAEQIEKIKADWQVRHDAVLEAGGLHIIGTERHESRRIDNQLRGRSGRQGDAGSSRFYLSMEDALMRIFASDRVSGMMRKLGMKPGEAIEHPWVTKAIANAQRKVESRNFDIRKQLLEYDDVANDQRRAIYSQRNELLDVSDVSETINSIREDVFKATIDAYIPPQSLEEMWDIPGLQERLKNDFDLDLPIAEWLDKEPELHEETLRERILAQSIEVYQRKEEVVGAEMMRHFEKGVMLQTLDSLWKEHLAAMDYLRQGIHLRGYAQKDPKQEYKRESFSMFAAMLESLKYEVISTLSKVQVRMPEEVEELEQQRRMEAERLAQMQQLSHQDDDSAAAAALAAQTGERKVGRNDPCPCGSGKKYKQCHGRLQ

As for `CCc1nc(CC(=O)N2CCn3c(nnc3C(C)C)C2)cs1`, the Percent Effect was -3.31% in [1]; 0% in test [2]; 1.23% in test [3]; 1.14% in test [4]; 3.95% in the test on Trypanosoma cruzi; -1.92% in test [5]. The Percent Effect in test [6] was 3.68%; in the test listed under Homo sapiens, -11.4%; in test [7], 2.45%; in [8], 12.2%; in test [9], -11%.
As for `CCc1nccn1C1CCCN(C(=O)c2cc3nc(C)ccc3o2)C1` (stereo unspecified), the Percent Effect is -7.55% in [1]; 8.11% in test [2]; -3.48% in [3]; 4.87% in [4]; -6.7% in the test on Trypanosoma cruzi; -4.81% in [5]. The Percent Effect in [6] was 4.87%; in the test filed under Homo sapiens it was 32.4%; in [7], 3.45%; in test [8], 3.7%; in [9] it was 0.188%.
Take `Cc1nnn2c1COCC(CNC(=O)c1ccc3[nH]ccc3c1)C2` (stereo unspecified): the Percent Effect in test [1] was -2.29%; in test [2], 13%; in test [3], -0.0167%; in [4], 8.82%; in the test on Trypanosoma cruzi it was 9.73%; in [5], -46.9%. For the same molecule, the Percent Effect in [6] is 18.1%; in the test filed under Homo sapiens it was 14.9%; in [7] it was 6.45%; in [8], 13.6%; in test [9], -3.15%.
In the case of `CN1CC(=O)N(c2cccc(F)c2)CC12CCNC2` (stereo unspecified), the Percent Effect was -5.9% in test [1]; 0% in test [2]; 3.44% in [3]; -2.82% in [4]; -3.03% in the test with Trypanosoma cruzi; -4.78% in test [5]. For the same molecule, the Percent Effect in test [6] is 10.7%; in the test filed under Homo sapiens, 12.5%; in test [7], -1.08%; in test [8] it was 5.13%; in test [9], 1.85%.
For the molecule `CC(O)CN1CCN(C(=O)c2cc3ccccc3c(=O)[nH]2)CC1` (stereo unspecified), the Percent Effect in test [1] was -0.781%; in test [2], -5.26%; in test [3] it was 5.31%; in test [4], -2.11%; in the test with Trypanosoma cruzi it was -3.41%; in test [5] it was -10.7%. The Percent Effect is 13.1% in [6]; -6.84% in the test filed under Homo sapiens; 0% in [7]; 2.6% in [8]; 12.2% in [9].
With `Cc1nc(C)c(CC(=O)N2C[C@H]3CC[C@@H]2CN(C(=O)N(C)C)C3)c(=O)[nH]1`, the Percent Effect in test [1] was -12.8%; in test [2], 0%; in test [3], -2.11%; in test [4], -2.97%; in the test with Trypanosoma cruzi it was -5.18%; in test [5], -1.74%. The Percent Effect was -2.49% in [6]; 26.8% in the test filed under Homo sapiens; -1.07% in test [7]; -1.24% in [8]; -2.75% in [9].
`Cc1cc2n(n1)CC(CNC1CCN(Cc3ccccc3C)CC1)CN2` (stereo unspecified): the Percent Effect in test [1] is -8.28%; in test [2] it was 0%; in test [3], -15.1%; in test [4], 13.7%; with Trypanosoma cruzi, 0.684%; in test [5], -2.73%. For the same molecule, the Percent Effect in [6] is 2.49%; in the test listed under Homo sapiens, 16.5%; in test [7] it was 4.3%; in [8], 3.7%; in test [9], -2.06%.
Consider `O=C(C1CCOCC1)N1CCc2ncnc(-c3ccc(F)cc3)c2CC1`, for which the Percent Effect in test [1] is -1.29%; in [2], 2.67%; in [3] it was 4.73%; in test [4], 2.72%; in the test on Trypanosoma cruzi, -1.35%; in [5] it was -2.33%. Also, the Percent Effect was 8.89% in test [6]; -4.53% in the test filed under Homo sapiens; 0% in test [7]; -2.5% in [8]; -3.02% in [9].
With `O=C(c1ccncn1)N1CCO[C@H]2[C@@H](OCc3cccnc3)CC[C@@H]21`, the Percent Effect was -1.55% in test [1]; 8% in [2]; -0.169% in [3]; 5.8% in test [4]; -3.48% with Trypanosoma cruzi; -23.8% in test [5]. Also, the Percent Effect in [6] was 8.72%; in the test listed under Homo sapiens, 2.92%; in [7], -6.25%; in test [8], 7.5%; in test [9] it was -6.65%.
On to `Cc1nc(CN2CCCC(NCc3c(C)nc4sccn34)C2)no1` (stereo unspecified), for which the Percent Effect in test [1] was -2.09%; in test [2], 5.2%; in [3], -2.06%; in test [4] it was -6.92%; in the test with Trypanosoma cruzi it was -1.31%; in [5] it was 0.712%. Besides, the Percent Effect in test [6] is 15.9%; in the test filed under Homo sapiens, 45.2%; in test [7], 10.7%; in test [8], 19.5%; in test [9], -6.87%.
In the case of `CC(C)COCC(NC(=O)c1cc[nH]n1)c1ccco1` (stereo unspecified), the Percent Effect is -5.65% in [1]; 24.3% in test [2]; -9.5% in test [3]; 15.5% in [4]; 1.79% in the test with Trypanosoma cruzi; -13.6% in [5]. Also, the Percent Effect in [6] was 5.59%; in the test listed under Homo sapiens, 19.5%; in test [7] it was 4.43%; in test [8] it was 18.5%; in test [9] it was -12.3%.
